Assay results reported in PubChem BioAssay AID1467 (National Center for Advancing Translational Sciences (NCATS), 2008).
Screen size: about 230,000 compounds; fewer than 10 were called active. Calls come from the whole dose curve; as a rule, active = well fitted curve in the direction sought with a large enough effect; inconclusive = small, poorly fitted or top-dose-only effect, or effect the other way, or another doubt; inactive = no such curve, though single readings can be large or run the other way. The list is a sample of the results.

These molecules were tested against Alpha-galactosidase A (Homo sapiens) (UniProt P06280) (assay: qHTS Assay for Inhibitors of Human alpha-Galactosidase at pH 4.5.). Conditions: purified enzyme, 4-MU-alpha-Gal fluorescence; series mostly up to 105 µM; activity change, negative = inhibition: at the top concentration.
Sequence of Alpha-galactosidase A (Homo sapiens) (P06280 whole entry, looked up): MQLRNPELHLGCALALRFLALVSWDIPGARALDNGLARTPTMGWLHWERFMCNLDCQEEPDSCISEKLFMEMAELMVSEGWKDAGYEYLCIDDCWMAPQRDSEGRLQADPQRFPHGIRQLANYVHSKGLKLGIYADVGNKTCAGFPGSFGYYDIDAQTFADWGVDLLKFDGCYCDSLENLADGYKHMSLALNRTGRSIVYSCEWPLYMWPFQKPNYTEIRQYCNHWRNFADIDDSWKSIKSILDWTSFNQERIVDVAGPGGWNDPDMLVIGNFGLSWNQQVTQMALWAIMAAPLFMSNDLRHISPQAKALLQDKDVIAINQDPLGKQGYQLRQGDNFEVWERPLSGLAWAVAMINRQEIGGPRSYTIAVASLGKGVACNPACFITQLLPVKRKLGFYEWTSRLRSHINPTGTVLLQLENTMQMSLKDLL
Excerpt: NIH Chemical Genomics Center [NCGC]
NIH Molecular Libraries Probe Production centers Network [MLPCN]
Assay Submitter (PI): Wei Zheng
Alpha-galactosidase is a homodimeric glycoprotein that hydrolyzes the terminal alpha-galactosyl moieties from glycolipids and glycoproteins. Deficiency of this enzyme results in Fabry Disease with progressive accumulation of globotriaosylceramide and other glycosphingolipids in vascular endothelial cells that causes renal failure, myocardial infarction and stroke, and premature death in patients. It has been reported that the improper folding and trafficking of alpha-galactosidase resulting from the genetic mutations may account for a significant numbers of Fabry patients. […] We optimized this alpha-galactosidase assay in 1536-well plate format for identifying the novel small molecule inhibitors with the structures other than the sugar analogs in order to develop the new pharmacological chaperones. Although this assay has the same protocol as PubChem AID 992, this is a separate project and, therefore, is published as a separate assay
NCGC Assay Protocol Summary:
This is a fluorogenic enzyme assay with 4-Methylumbelliferyl alpha-D-galactopyranoside as the substrate and human […] as the enzyme preparation. Upon the hydrolysis of this fluorogenic substrate, the resulting product, […]. 4-Methyllumbelliferone, can be excited at 365 nm and emits at 440 nm. This fluorescence which can be detected by a standard fluorescence plate reader. Data were normalized to the controls for basal activity (without enzyme) and 100% activity (with enzyme). In the AC50 values were determined from concentration-response data modeled with the standard Hill equation.
Assay buffer: 50 mM citric acid (titrated with potassium phosphate to pH 4.5), 0.005% Tween-20, pH 4.5. (pH 4.5 is an optimal condition for this enzyme assay)
1536-well assay protocol for the human alpha-galactosidase:
(1) Add 2 ul/well of enzyme (12 nM final)
(2) Add 23 nL compounds in DMSO solution. The final titration was 0.7 nM to 77 uM.
(3) Add 1 ul of substrate (400 uM final)
(4) Incubate at room temperature for 20 min.
(5) Add 2 ul stop solution (1M NaOH and 1M Glycine mixture, pH 10)
(6) Detect the assay plate in a ViewLux plate reader (PerkinElmer) with Ex=365 nm and Em=440nm.
Keywords: MLSMR, MLPCN, NIH Roadmap, qHTS, NCGC, : Alpha-galactosidase, Fabry Disease, pharmacological chaperone, chaperone therapy
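Note: 0% = full activity with enzyme and -100% = basal without enzyme.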

Activity change, negative = inhibition, inactive:
O=C(Nc1ccc(Br)cn1)C1CCN(S(=O)(=O)c2cccs2)CC1 0.23%
Cc1c(/C=N\NC(=O)c2cc3ccccc3o2)c2ccccc2n1C -5.05%
Nc1cccc(S(=O)(=O)Nc2ccc(SC(F)F)cc2)c1 -17.1%
COc1ccc(-n2cc(CNC3CCOCC3)c(-c3cccc(F)c3)n2)cc1 -7.72%
Cc1cc(NC(=O)CSCc2nc(-c3cccc(Cl)c3)oc2C)no1 -2.37%
CCCCC/C=C\C[C@H](O)/C=C/C=C/C=C/[C@@H](O)CCCC(=O)O -2.25%
N#CCSc1nn(-c2ccc(F)cc2)c(=S)s1 3.17%
Cc1nnc(NC(=O)CCC(=O)N2CCC(C)CC2)s1 4.8%
CCCNC(=O)c1c(Cl)cnn1-c1ccc(C)cc1 3.08%
COC(=O)C/C=C/[C@@H](C)[C@H](NC(=O)OCC(Cl)(Cl)Cl)c1ccccc1 -4.23%
CC1(OC(=O)c2ccc(Cl)nc2)C(=O)Cc2cc(-c3ccsc3)ncc2C1=O (centres undefined) 1.62%
CC(=O)c1ccc(N2CCN(CC(=O)Nc3ccccc3N3CCOCC3)CC2)cc1 -10.2%
CCCc1ccc(OCc2ccc(C(=O)N/N=C/c3cccc([N+](=O)[O-])c3)o2)c(OC)c1 1.3%
C/C=C1\C2C=C(C)CC1(N)c1ccc(=O)[nH]c1C2 (centres undefined) 2.46%
CCOC(=O)C1=C(O)/C(=C/c2cc(C)n(-c3ccccc3)c2C)N=C1C -14.4%
CC[C@H](C)[C@@H](NC(=O)O[C@@H]1C(=O)c2cc(OC)ccc2O[C@H]1c1cccc(OC)c1)C(=O)OC -6.3%
Cc1cc(C)cc(C(=O)NCC(=O)OCC(=O)N2CCCCC2)c1 -3.47%
O=C(CN1CCCCCC1)NCCN1C(=O)S/C(=C\c2ccccc2Cl)C1=O -1.37%
Cc1ccccc1-c1ccc(C(=O)O)s1 -6.19%
Cc1nc(-c2ccccc2)sc1-c1nnc(C2CC2)o1 2.15%
O=c1c(O)c(Br)ccc2c(Br)c(O)c(O)c(O)c12 -0.0671%
O=C(CSc1nc2ccccc2o1)N/N=C/c1ccccc1C(=O)O 1.17%
COc1cc(/C=C(/NC(=O)c2ccccc2)C(=O)Nc2cccc(O)c2)c([N+](=O)[O-])cc1OC 0.53%
CN(CCc1cnn(C)c1)Cc1cn(C)nc1-c1ccccc1F 10.6%
CC1=C2[C@@H](O)[C@H]([C@@H](C)C(=O)NCCC(C)C)CC[C@@]2(C)C=CC1=O 0.591%
CC/C=C\C/C=C\C/C=C\C/C=C\C/C=C\C/C=C\CCC(=O)NC(C)C(=O)O (centres undefined) -21.3%
CCn1c(COc2c(C)cccc2C)nnc1SCc1nc2ccccc2c(=O)[nH]1 1.02%
Cc1ccnc(NC(=O)CCC(=O)N(CC(=O)NCc2ccccc2)Cc2ccco2)c1 -4.12%
Cc1nc2c(ncn2-c2ccccc2)c(=O)n1NC(=O)CN1CCCC1 1.94%
CC(=O)Nc1sc2c(c1C(c1cccc(F)c1)N1CCN(CCO)CC1)CCCC2 (centres undefined) 9.68%
CCCCC[C@H](O)/C=C/[C@@H]1[C@@H](CC(=O)CCC(=O)O)[C@@H](O)C[C@H]1O -8.75%
O=C1C=C(c2ccccc2)CCC1 -14.5%
COc1ccc(NC(=O)C2CCC(CNc3c(N4CCCCC4)c(=O)c3=O)CC2)c(OC)c1 (centres undefined) 1.95%
COc1ccc(N2CCN(Cc3nnc(-c4ccccc4)o3)CC2)cc1 -1.07%
CC/C=C\C/C=C\C/C=C\C/C=C\C/C=C\C/C=C\CCC(=O)NCCc1ccc(O)c(O)c1 4.18%
CCOC(=O)C1=NO[C@@]2(C=C(Br)C(=O)[C@H]3O[C@H]32)C1 -5.58%
C=CCn1c(CCNC(=O)c2cccs2)n[nH]c1=S 4.24%
Cc1ccccc1NC(=O)c1ccc(COc2ccc3c(C)cc(=O)oc3c2)cc1 6.34%
COC(=O)Cc1ccc(Oc2ncc(C(F)(F)F)cc2Cl)cc1 -6.77%
CONc1nc2nonc2nc1NOC -4.09%
CCCCCCCCCCCCC(NC(C)=O)(C(=O)OCC)C(=O)OCC -26.2%
CCN(CC)CC(=O)Nc1sc2c(c1C(=O)c1ccccc1C)CCC2 -4.05%
CCCCNC(=O)C1CCCN(S(=O)(=O)c2ccc(S(=O)(=O)NCC(C)C)cc2)C1 (centres undefined) 9.52%
CCOc1cc(NC(=O)CCl)c(OCC)cc1NC(C)=O 0.492%
CCn1c(CN2C(=O)CSc3ccccc32)n[nH]c1=S 9.82%
CCOC(=O)N1CCN(c2cc(C)c([N+](=O)[O-])cc2F)CC1 -4.22%
Cc1noc(C)c1C(=O)N(CC(=O)NC1CCCC1)Cc1ccccc1F -1.52%
CC(C)Oc1ccc(CCc2nnc(SCC(=O)O)n2-c2ccccc2)cc1 0.212%
Cc1ccccc1CSc1nnc(CCCCCNC(=O)OC(C)(C)C)o1 -7.03%
Cc1ccccc1CCN(CC(=O)NC1CCCCC1)C(=O)c1csnn1 -11.9%
CCc1c(O)nc(SCC(=O)Nc2ccccc2)n(C(C)CC)c1=O (centres undefined) 1.66%
COc1ccc(NC(=O)c2ccccc2[N+](=O)[O-])cc1OC -4.17%
CC(C)(C)c1nnc(NC(=O)C2c3ccccc3Oc3ccccc32)s1 -3.91%
O=C(Nc1ccc(N2CCOCC2)nc1)c1c(F)cccc1F -7.51%
COc1ccc(/C=C/CN2CCCC(C(=O)c3cc(F)ccc3F)C2)cc1 (centres undefined) -4.13%
Cc1cccc(CN2CCN(Cc3cnn(-c4ccccc4F)c3)CC2CCO)n1 (centres undefined) 6.2%
CCCCc1ccc(NC(=S)NCCCN2CCOCC2)cc1 4.11%
C=CCC(C)(O)c1ccco1 (centres undefined) 4.87%
COc1c(O)cc2oc(-c3ccc(O)c(O)c3)cc(=O)c2c1O -6.71%
O=C1OCCN1C(=O)[C@H]1[C@H](c2ccc(F)cc2)C(c2ccccc2)=NN1c1ccc(Br)cc1 17.8%
C=C(C)C(=O)c1ccc(F)cc1 0.52%
CC(C)(C)OC(=O)NCCCCC1=CC2=CC(=O)C(C)(OC(=O)c3cccs3)C(=O)C2=CO1 (centres undefined) -5.62%
C=C(C(C)=O)C(O)c1cccs1 (centres undefined) -4.73%
COc1ccc(C(=O)OCC(=O)NC(=O)CCSc2ccccc2)cc1 8.51%
Cc1ccc(N2C(=O)C(CC(=O)Nc3cccc(F)c3)N(CCc3ccncc3)C2=O)cc1 (centres undefined) -9.74%
CCCCCCCCn1c2c(c(=N)c3c1CCC3)CCCC2 1.8%
CN(c1ccc2nc3ccccc3c(=O)n2n1)C1CCCCC1 3.01%
Cc1ccc(Nc2nc(N)nc(CN3CCN(Cc4ccccc4)CC3)n2)cc1Cl -11%
Cc1ccc(NC(=O)c2csc3c2CCCC3)cc1 -2.99%
